# According to PubChem BioAssay (Tox21):
# Inconclusive results are not listed. A call without a number means that no potency is given here. Values without a mark were called inactive. Calls of active or inactive are those of the source. Unless noted, the call rests on the fitted dose curve; in most records, active means well fitted curve in the direction sought with a large enough effect in the repeat runs; inconclusive means weak or mixed curves; inactive means no such curve, though single readings can be large; an effect the other way counts as inactive or inconclusive.
# Legend:
# [1] = qHTS assay to identify small molecule agonists of the vitamin D receptor (VDR) signaling pathway - cell viability counter screen (AID 743224); further: series mostly up to about 63 µM; nearly all actives have a fitted effect of over 50% in size
# In short: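 Counter screen for cytotoxicity: VDR-bla cells at 2,000 cells/well, 16 h compound exposure, then CellTiter-Glo luminescence after the beta-lactamase measurement.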
# [2] = qHTS assay to identify small molecule antagonists of the vitamin D receptor (VDR) signaling pathway - cell viability counter screen (AID 743225); further: nearly all actives have a fitted effect of over 50% in size; further: potency means the concentration at half of the fitted maximal effect
# In short: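 VDR-UAS-bla HEK 293T cells were plated and incubated 4 h at 37C, then dosed with compound plus 3 nM (final) 1-alpha,25-dihydroxyvitamin D3 for 16 h. After the 2 h beta-lactamase read, viability in the same wells was read as CellTiter-Glo luminescence after 30 min at room temperature.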
# [3] = qHTS assay to identify small molecule agonists of the NFkB signaling pathway (AID 1159509; active means well fitted curve in the direction sought with a large enough effect in the signal ratio in the repeat runs, not every such curve was filed as active; the % refers to the signal ratio; further: series mostly up to about 61 µM)
# In short: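 Agonist activity was read as beta-lactamase-driven FRET change (460 and 530 nm emission, 405 nm excitation) following 1.5 hr substrate loading at room temperature. Beforehand, ME-180 NFkB-bla reporter cells were treated with compounds for 5 hr at 37 C.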
# [4] = qHTS assay to identify small molecule agonists of the NFkB signaling pathway - cell viability counter screen (AID 1159515; calls by dose curve; further: nearly all actives have a fitted effect of over 55% in size; further: potency means the concentration at half of the fitted maximal effect)
# In short: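 Counter screen run alongside the NFkB-bla agonist assay: ME-180 reporter cells exposed to compounds for 5 hr, then lysed with CellTiter-Glo in the same wells. Luminescence, read after 30 min, reflects viable cells.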
# [5] = qHTS assay to identify small molecule agonists of the endoplasmic reticulum stress response signaling pathway - cell viability counter screen (AID 1159517; calls by dose curve; further: nearly all actives have a fitted effect of over 50% in size; further: potency means the concentration at half of the fitted maximal effect)
# In short: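 ESRE-bla HeLa cells (1,500/well) were plated overnight at 37 C and exposed to compounds for 5 hr. After the 2 hr beta-lactamase substrate read, CellTiter-Glo went into the same wells, and luminescence was read after 30 min at room temperature.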
# [6] = qHTS assay to identify small molecule antagonists of the retinoid-related orphan receptor gamma (ROR-gamma) signaling pathway - cell viability counter screen (AID 1159520); further: nearly all actives have a fitted effect of over 50% in size
# In short: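 Cytotoxicity was read from cellular ATP (CellTiter-Glo luminescence) after 16 hr at 37 C with 1 uM doxycycline induction. The inducer was added 2 hr after compound transfer to Tet-on ROR gamma CHO cells.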
# [7] = target: Nuclear receptor ROR-gamma (Homo sapiens) (UniProt P51449); assay: qHTS assay to identify small molecule antagonists of the retinoid-related orphan receptor gamma (ROR-gamma) signaling pathway (AID 1159521; further: nearly all actives have a fitted effect of over 50% in size; further: potency means the concentration at half of the fitted maximal effect)
# In short: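 Tet-on ROR-gamma CHO cells with ROR response element-luciferase reporter; compounds added 2 hr before 1 uM doxycycline induction, then 16 hr at 37 C. Antagonism scored as decreased ONE-Glo luminescence.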
# [8] = qHTS assay to identify small molecule agonists of the AP-1 signaling pathway - cell viability counter screen (AID 1159525; calls by dose curve; further: nearly all actives have a fitted effect of over 55% in size; further: potency means the concentration at half of the fitted maximal effect)
# In short: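 Intracellular ATP by Cell Titer Glo luminescence (30 min, RT) in the same ME-180 AP-1-bla wells after the 5 h compound exposure at 37 °C. Normalised to tetra n-octyl ammonium bromide and DMSO controls.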
# [9] = qHTS assay to identify small molecule agonists of the AP-1 signaling pathway (AID 1159526; calls by dose curve)
# [10] = target: Retinoic acid receptor RXR-alpha (Homo sapiens) (UniProt P19793); assay: qHTS assay to identify small molecule agonists of the RXR signaling pathway (AID 1159527; calls by dose curve; further: nearly all actives have a fitted effect of over 35% in size)
# In short: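 GeneBLAzer RXR-alpha-UAS-bla HEK 293T cells in 2% charcoal-stripped FBS medium were exposed to compounds for 16 hr at 37 C in agonist mode. Beta-lactamase reporter read as 460/530 nm FRET ratio after 2 hr substrate loading.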
# [11] = qHTS assay to identify small molecule agonists of the RXR signaling pathway - cell viability counter screen (AID 1159529); further: nearly all actives have a fitted effect of over 50% in size; further: potency means the concentration at half of the fitted maximal effect
# In short: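 RXR-alpha-UAS-bla HEK 293T cells in medium with 2% charcoal-stripped FBS were pre-incubated 5 hr, then compound-treated 16 hr at 37 C. Viability was read by CellTiter-Glo luminescence in the same wells as the beta-lactamase assay, with tetraoctyl ammonium bromide as positive control.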
# [12] = qHTS assay to identify small molecule antagonists of the retinoid acid receptor (RAR) signaling pathway - cell viability counter screen (AID 1159551); further: nearly all actives have a fitted effect of over 35% in size
# In short: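 Measured by luminescent ATP detection, viability reflects C3RL4 cells treated 6 h at 37 C with test chemicals in the presence of 1 uM (final) retinol.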
# [13] = qHTS assay to identify small molecule agonists of the retinoic acid receptor (RAR) signaling pathway (AID 1159553)
# In short: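 6 hr compound exposure (DMSO vehicle) of overnight-plated C3RL4 RARE-luc cells at 37 C; luminescence quantified after 30 min RT with luciferase reagent.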
# [14] = qHTS assay to identify small molecule antagonists of the retinoic acid receptor (RAR) signaling pathway (AID 1159552; further: nearly all actives have a fitted effect of over 50% in size)
# In short: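 Retinol signaling pathway inhibitors screened in C3RL4 RARE-luciferase reporter cells seeded overnight at 37 C, then compounds added with 1 uM (final) retinol as pathway substrate. After 6 hr at 37 C, luciferase luminescence read after 30 min at room temperature.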
# [15] = qHTS assay to identify small molecule antagonists of the estrogen related receptor (ERR) signaling pathway - cell viability counter screen (AID 1224818); further: series mostly up to about 46 µM
# In short: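 Compounds dissolved in DMSO were applied to ERR cells seeded at 2,000 per well 6 h earlier. Cell viability followed 17.5 h later via 30-min CellTiter-Fluor fluorescence.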
# [16] = qHTS assay to identify small molecule antagonists of the estrogen related receptor (ERR) signaling pathway (AID 1224819)
# In short: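 Compounds dissolved in DMSO were pin-transferred onto ERR cells that had been plated 6 h earlier, and cells were then incubated 18 h at 37 C; signal was luciferase luminescence via One-Glo.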
# [17] = qHTS assay to identify small molecule agonists of the estrogen related receptor (ERR) signaling pathway (AID 1224820)
# In short: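 After 6 h plating (2,000 cells/well) and 18 h compound treatment at 37 C, ERR cells were lysed with One-Glo and luminescence read after 30 min at room temperature.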
# [18] = test system: estrogen-related receptor alpha (ERRalpha) with PGC-1alpha coactivator, human; assay: qHTS assay to identify small molecule antagonists of the estrogen related receptor signaling pathway with the pleiotropic PPARgamma coactivator (PGC) (AID 1224821; calls by dose curve)
# In short: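 Luminescence from One-Glo luciferase reagent (30 min, room temperature) measured after 18 h compound treatment at 37 °C. Cells carry the PGC/ERR reporter and were seeded 6 h prior to dosing.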
# [19] = qHTS assay to identify small molecule antagonists of the estrogen related receptor signaling pathway with the pleiotropic PPARgamma coactivator (PGC) cell viability counter screen (AID 1224822; further: series mostly up to about 46 µM)
# In short: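 Counter screen for cell viability: PGC/ERR cells, 6 h pre-incubation after plating, 17.5 h compound exposure at 37 C, fluorescence from CellTiter-Fluor after 30 min.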
# Retinoic acid receptor RXR-alpha (Homo sapiens), sequence (P19793 whole entry, looked up): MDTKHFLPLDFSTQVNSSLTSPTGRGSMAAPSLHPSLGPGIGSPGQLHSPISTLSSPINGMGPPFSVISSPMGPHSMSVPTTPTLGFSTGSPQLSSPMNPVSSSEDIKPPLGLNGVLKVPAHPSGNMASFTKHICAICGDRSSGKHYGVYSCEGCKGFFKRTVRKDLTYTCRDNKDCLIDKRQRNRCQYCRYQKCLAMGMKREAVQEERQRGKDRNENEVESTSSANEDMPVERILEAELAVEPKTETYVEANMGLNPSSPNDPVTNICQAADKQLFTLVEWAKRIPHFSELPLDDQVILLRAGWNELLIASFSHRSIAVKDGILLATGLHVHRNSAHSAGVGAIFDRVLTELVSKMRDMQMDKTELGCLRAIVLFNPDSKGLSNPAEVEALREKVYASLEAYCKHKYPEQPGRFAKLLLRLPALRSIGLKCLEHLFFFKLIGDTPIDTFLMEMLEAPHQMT
Compound,Potency [1],Potency [2],outcome [3],Potency [4],Potency [5],Potency [6],Potency [7],Potency [8],outcome [9],Potency [10],Potency [11],Potency [12],Potency [13],Potency [14],outcome [15],Potency [16],outcome [17],Potency [18],outcome [19]
CC(C)c1ccc(C#N)cc1,inactive,inactive,inactive,inactive,inactive,inactive,inactive,inactive,inactive,inactive,inactive,inactive,inactive,–,–,–,–,–,–
CCOC(=O)N1CCC(Nc2ccc(Cl)cc2N)CC1,inactive,inactive,inactive,inactive,inactive,inactive,inactive,inactive,inactive,inactive,inactive,inactive,inactive,–,–,–,–,–,–
CC(C)OC(=O)c1ccccc1C(=O)OC(C)C,inactive,inactive,inactive,inactive,inactive,inactive,inactive,inactive,inactive,inactive,inactive,inactive,inactive,inactive,–,–,–,–,–
CC1CCC(C(C)CS)CC1S (configuration not stated),inactive,inactive,inactive,inactive,19.5 µM (active),inactive,inactive,inactive,inactive,inactive,inactive,inactive,inactive,–,–,–,–,–,–
COC(=O)c1sccc1S(N)(=O)=O,inactive,inactive,inactive,inactive,inactive,inactive,inactive,inactive,inactive,inactive,inactive,inactive,inactive,inactive,–,–,–,–,–
CC(C)(C)NCC(O)COc1cccc2c1C[C@H](O)[C@H](O)C2 (some centres not stated),inactive,inactive,inactive,inactive,inactive,inactive,inactive,inactive,inactive,–,inactive,inactive,–,–,–,–,–,–,–
COc1ccc(N)c([N+](=O)[O-])c1,inactive,inactive,inactive,inactive,inactive,inactive,inactive,inactive,inactive,inactive,–,inactive,inactive,–,–,–,–,–,–
CNS(=O)(=O)c1cc(C(=O)N2CCC(CCN3C4CCC3CC(n3c(C)nc5ccccc53)C4)(c3cccc(F)c3)CC2)c(Cl)cc1F (configuration not stated),–,13.8 µM (active),inactive,38.9 µM (active),inactive,inactive,7.7 µM (active),24.5 µM (active),inactive,–,6.16 µM (active),inactive,–,–,–,–,–,–,–
CC(CO)(CO)C(=O)O,inactive,inactive,inactive,inactive,inactive,inactive,inactive,inactive,inactive,inactive,inactive,inactive,–,–,–,–,–,–,–
CCCCCCCCCCCCCC(=O)OCC(O)CO (configuration not stated),inactive,–,inactive,inactive,inactive,inactive,inactive,inactive,inactive,–,–,inactive,–,inactive,–,–,–,–,–
CC1=CC[C@@]23C[C@@H]1C(C)(C)[C@@H]2CC[C@H]3C,inactive,inactive,inactive,inactive,inactive,inactive,inactive,inactive,inactive,inactive,inactive,inactive,inactive,inactive,–,–,–,–,–
O=C(O)c1cccc(C[C@@H]2COc3ccc(OCc4nc5cc(F)ccc5s4)cc3[C@@H]2O)c1,inactive,inactive,inactive,inactive,inactive,inactive,inactive,inactive,inactive,–,inactive,inactive,–,–,–,–,–,–,–
COc1cc(NC(C)CCCN)c2ncccc2c1 (configuration not stated),inactive,inactive,inactive,inactive,inactive,inactive,inactive,inactive,inactive,–,inactive,inactive,–,–,–,–,–,–,–
COC1CCC=CO1 (configuration not stated),inactive,inactive,inactive,inactive,55.3 µM (active),inactive,inactive,inactive,inactive,inactive,inactive,inactive,inactive,inactive,–,–,–,–,–
CC(=O)c1ccc[nH]1,inactive,inactive,inactive,inactive,inactive,–,inactive,inactive,inactive,–,inactive,inactive,inactive,inactive,–,–,–,–,–
FC(F)(F)C(F)(F)C(F)(F)C(F)(F)CCI,inactive,–,inactive,inactive,inactive,inactive,–,inactive,inactive,inactive,inactive,inactive,inactive,–,–,–,–,–,–
CC12CC3CC(C)(C1)CC(N)(C3)C2,inactive,inactive,inactive,inactive,inactive,inactive,–,inactive,inactive,–,inactive,inactive,inactive,–,inactive,inactive,inactive,inactive,inactive
CCOCCC(=O)OCC,inactive,inactive,inactive,inactive,inactive,inactive,–,inactive,inactive,inactive,–,inactive,inactive,inactive,–,–,–,–,–
C1=CCC2CC=CC2C1 (configuration not stated),inactive,inactive,inactive,inactive,inactive,inactive,–,inactive,inactive,inactive,inactive,inactive,–,–,–,–,–,–,–
O=C(O)CNC(=O)c1ccccc1I,inactive,inactive,inactive,inactive,inactive,–,inactive,inactive,inactive,inactive,inactive,inactive,–,–,–,–,–,–,–
CCCCCCOC(=O)CCCCC,inactive,–,inactive,inactive,inactive,inactive,–,inactive,inactive,inactive,inactive,inactive,inactive,inactive,–,–,–,–,–
